Peg3 promoter = inhibitors of Peg3 promoter; HeLa PEG-Prom luciferase reporter, luminescence, overnight; inhibition, % at 20 µM; hit rate 1.7% among 360,000; AID 588405;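 active = inhibition of at least 50% at 20 µM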
EBV LMP1 NFkB = Epstein-Barr LMP1 NF-kappaB reporter inhibition; LMP1-induced NF-kappaB luciferase reporter cells, luminescence; inhibition, % at 12.5 µM; hit rate 0.69% among 350,000; in the data active = inhibition above about 41%; inconclusive = no clear call, values can overlap the other calls
TRPM1 prom inh = reduces MITF-dependent TRPM1 promoter luciferase signal | SK-MEL-5 TRPM1 promoter luciferase, 24 h | inhibition, % at 12.5 µM | hit rate 0.83% among 330,000 | AID 488899;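 active = mean inhibition across replicates of 60% or more, whatever share of single replicates reaches that level; inconclusive = some that reach 60%, reason not given; inactive = mean inhibition across replicates below 60%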
CF NFkB inh = cystic fibrosis NF-kB activation inhibition. KKLEB NF-kB-GFP reporter, PAF-induced, GFP fluorescence overnight. hit rate 0.86% among 360,000. inhibition, % at 5 µM;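 active = at least 50% inhibition at 5 µM, scaled per plate between neutral and stimulator controls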;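 note: PAF is a Pseudomonas aeruginosa culture filtrate used as stimulus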
KKLEB cytotox = CF airway cell cytotoxicity counter-screen; KKLEB CF airway cells viability, ATPlite luminescence, overnight; hits give low values; cells stimulated with P. aeruginosa culture filtrate; activity change (cytotoxicity), % at 5 µM; hit rate 0.36% among 360,000; AID 602141;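 active = corrected activity change at or below -50% at 5 µM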
HIF-2a block = blocks HIF-2a reporter activity; 786-0 RCC cells HIF-2a reporter, luciferase luminescence, overnight; inhibition, % at 18.8 µM; AID 624352; hit rate 0.72% among 360,000;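 active = inhibition of the luminescence signal of 40% or more relative to plate controls, in a single-dose primary screen at 18.75 µM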
Hits are given with their value; – = inactive; ? = inconclusive; · = no result shown. Hits are enriched below; roughly 3% of the tested compounds scored in any of these assays.

SMILES | Peg3 promoter | EBV LMP1 NFkB | TRPM1 prom inh | CF NFkB inh | KKLEB cytotox | HIF-2a block
Cc1cc(C(=O)CSc2nnnn2C)c(C)n1CCc1ccc(F)cc1 | – | – | – | – | – | –
CCOC(=O)c1cnn(-c2ccccc2)c1NC(=O)CN1CCOCC1 | – | 63.3 | – | – | – | –
Nc1ccn([C@@H]2O[C@H](C(=O)N3CCN(c4ccc(Cl)cn4)CC3)[C@@H](O)[C@H]2O)c(=O)n1 | – | · | · | – | – | –
COc1ccc(C)cc1NS(=O)(=O)c1ccc(-c2cnc(C3CC3)o2)cc1 | – | – | 68.4 | – | – | –
OCCNCc1ccc(OCc2ccc(Cl)cc2Cl)cc1 | – | – | – | – | – | –
COc1ccc(NC(=O)c2sc(=O)n(Cc3ccccc3C#N)c2C)cc1OC | – | · | · | – | – | –
O=C(COC(=O)c1sc2ccccc2c1Cl)NCC1CCCCC1 | 59 | – | – | – | – | –
Cc1ccccc1OCC(=O)N/N=C/c1ccc([N+](=O)[O-])o1 | – | – | 79 | – | – | –
COc1ccccc1CNc1nc(NCCOc2ccccc2Cl)c2sccc2n1 | 60 | · | · | – | – | –
Cc1ncc(CO)c2c1Oc1nc(-c3ccccc3)nc(SCC(=O)Nc3cccc(O)c3)c1C2 | 64.5 | – | – | – | – | –
CCN(C(=O)COC(=O)c1ccccc1Nc1ccccc1)c1c(N)n(Cc2ccccc2)c(=O)[nH]c1=O | – | – | · | – | – | –
CCOC(=O)c1sc(N(Cc2ccccc2)C(=O)CCl)nc1C | 63 | – | – | 65 | – | –
Cc1cc(C2=NNC(=NC3CCCCC3)SC2)c(C)n1-c1c(C)n(C)n(-c2ccccc2)c1=O | – | – | – | – | – | –
C/C(=N/NC(=O)c1ccc(C(C)(C)C)cc1)c1ccccn1 | – | 47 | – | – | – | –
CCOC(=O)C1=C(C)N=c2s/c(=C\c3ccc(O)c([N+](=O)[O-])c3)c(=O)n2C1c1ccccc1OC (stereo not drawn) | 53 | – | – | – | – | –
CC[C@H]1O[C@H](C)CC2=C1C(=O)OC(C)(C)O2 | · | · | · | · | · | –
O=C(N/N=C/c1cc(Cl)ccc1O)c1ccncc1 | – | – | 62 | – | – | –
COc1cc(C(=O)ON=C2C3CC4CC(C3)CC2C4)cc(OC)c1OC | 76.5 | – | – | – | – | –
CCNC(=S)Nc1ccc2c(c1)c(=O)n(C)n2-c1ccc(C(C)(C)C)cc1 | – | · | · | – | – | –
Cn1ncc2c(N3CCN(c4ccc(Cl)c(Cl)c4)CC3)ncnc21 | 100 | – | – | – | – | –
COc1ccc(CNCCS(=O)(=O)NCc2ccc(OC)cc2)cc1 | – | – | – | – | – | –
O=C(C[C@H]1C/C=C\C[C@H](NC(=O)OCC2c3ccccc3-c3ccccc32)C(=O)O[C@H](c2ccccc2)CNC1=O)N[C@H](CO)Cc1ccccc1 | 87 | – | – | 86 | -96 | –
CCC(=O)NC(c1ccc(C)cc1)c1cc(Cl)c2cccnc2c1O (stereo not drawn) | – | 43 | – | – | – | –
COc1ccc(-c2csc3ncnc(Cl)c23)cc1 | – | – | – | – | – | –
COc1ccc(C(=O)N/N=C(\C)c2ccccn2)cc1OC | – | – | 73 | – | – | –
SMILES | Peg3 promoter | EBV LMP1 NFkB | TRPM1 prom inh | CF NFkB inh | KKLEB cytotox | HIF-2a block
CCN(CC)S(=O)(=O)c1ccc2c(c1)C(=NO)c1cc(S(=O)(=O)N(CC)CC)ccc1-2 | 51 | – | – | – | – | –
COC(=O)c1ccc2c(c1C(=O)OC)CN(S(=O)(=O)C(C)(C)C)[C@@H]2CCO | – | – | – | – | – | –
CCCOC(c1ccccc1)(c1ccc(C(F)(F)F)cc1)C(Oc1nc(C)cc(C)n1)C(=O)O (stereo not drawn) | – | 43 | – | – | – | –
CCc1cccc2c(C(=O)CN3C(=O)NC(C)(c4cccc5ccccc45)C3=O)c[nH]c12 (stereo not drawn) | 60 | – | – | – | – | –
CC1(C)CC[C@]2(C(=O)O[C@@H]3O[C@H](CO)[C@@H](O)[C@H](O)[C@H]3O)CC[C@]3(C)C(=CCC4[C@@]5(C)CC[C@H](O[C@@H]6O[C@H](C(=O)O)[C@@H](O[C@H]7OC[C@@H](O)[C@@H](O)[C@@H]7O)[C@H](O)[C@H]6O)C(C)(C)C5CC[C@]43C)[C@@H]2C1 (stereo partly drawn) | – | – | – | – | – | –
CCCCNC(=O)C1(C)CCN1C(=O)c1cc(C)n(C(C)(C)C)n1 (stereo not drawn) | – | · | · | – | – | –
CC(=O)O[C@@H]1[C@H]2[C@@H](C[C@@H](C)[C@@H]3C=CC(=O)[C@@]13C)OC(=O)[C@@H]2C | – | – | – | – | – | –
O=c1c2c(-c3ccccc3)csc2nc2c3ccccc3c(NCCN3CCOCC3)nn12 | 108 | – | – | – | – | –
Cc1ccc(S(=O)(=O)N[C@@H](Cc2ccccc2)C(=O)CCl)cc1 | 101 | – | – | 72 | – | –
CCCC[C@@H](CNC)NC[C@H](Cc1ccc(O)cc1)NCCc1ccc(OCC)cc1 | 96.6 | – | 96.2 | – | – | –
Cc1c(Br)cccc1NC(=O)C1(C)CCN1CCc1ccccc1 (stereo not drawn) | – | · | · | – | – | –
CC(=O)NCCNC(=O)c1ccc(Cn2c(=O)[nH]c3ccsc3c2=O)cc1 | – | – | – | – | – | –
COc1ccc(Cc2nnc(N/N=C/c3ccc(Br)cc3)[nH]c2=O)cc1OC | – | – | – | – | – | –
C[C@]12C=CC(=O)C=C1CC[C@@H]1[C@@H]2[C@@H](O)C[C@@]2(C)[C@H]1CC[C@]2(O)C(=O)CO | – | – | – | 73 | – | –
O=C(/C=C/c1ccc([N+](=O)[O-])s1)N1CCCC1 | – | – | 85 | – | – | –
Cc1c(C(=O)N(C)Cc2ccccc2)oc2ccc(S(=O)(=O)N3CCCC3)cc12 | – | – | – | – | – | –
C=CCC[C@H](Cc1ccc(F)cc1)C(=O)OC[C@H](Cc1c[nH]c2ccccc12)NC(=O)[C@@H](CC=C)CC(=O)N(CCO)Cc1ccccc1 | 53.5 | – | – | – | – | –
Cc1ccc(N(C)S(=O)(=O)c2cccc(C(=O)NC3CC(C)(C)NC(C)(C)C3)c2)cc1 | – | – | – | – | – | –
O=C(Nc1ccc(NC(=O)c2cc3ccccc3o2)cc1)c1ccc2c(c1)OCCO2 | 77.7 | – | – | – | – | –
COC(=O)[C@@]12C[C@@H](CC(=O)N3CCOCC3)C(=O)N(Cc3ccc4c(c3)OCO4)C1=CCC(C)(C)C2 | · | · | · | · | · | –
CCOc1ccccc1Nc1nc(-c2sc(NC(=O)c3ccco3)nc2C)cs1 | 60.3 | – | – | – | – | –
C/C(=N\NC(=O)C(c1ccccc1)c1ccccc1)c1ccc(O)cc1 | – | – | – | – | – | –
O=C(Nc1nc2cc(Cl)ccc2s1)C1CCCN(S(=O)(=O)c2cccc3cccnc23)C1 (stereo not drawn) | 60 | – | – | – | – | –
O=C(N/N=C/c1cccnc1)c1ccccc1Cl | – | – | – | – | – | –
COc1ccccc1CNc1nc(NCc2ccc(C(C)C)cc2)c2sccc2n1 | 95 | · | · | – | – | –
SMILES | Peg3 promoter | EBV LMP1 NFkB | TRPM1 prom inh | CF NFkB inh | KKLEB cytotox | HIF-2a block
NC(COCc1ccccc1)c1csc(Nc2ccc(C(F)(F)F)cn2)n1 (stereo not drawn) | 101.7 | · | · | – | – | –
CCOC(=O)c1cc2c(=O)n3ccccc3nc2n(CCOC)c1=NC(=O)c1ccncc1 | – | – | – | – | – | –
Cc1c(F)cccc1NS(=O)(=O)c1ccc(N2CCCC2=O)cc1 | – | – | – | – | – | –
CCN(CC)CCNC(=O)c1ccc(NC(=O)c2cn(-c3ccc(F)cc3)nc2-c2cccc(OC)c2)cc1 | 101 | – | 98 | – | – | –
CCOc1ccccc1NC(=O)Cn1c(=O)oc2ccccc21 | – | – | – | – | – | –
CCOc1ccccc1NC(=O)Nc1ccc2c(c1)OCO2 | – | – | – | – | – | –
